D1 agonist: Allosteric Agonists of the Human D1 Dopamine Receptor: qHTS; D(1A) dopamine receptor (Homo sapiens), P21728; HEK293 T-REx D1 cells, calcium flux, agonist mode; AID 504660, 2011; activation, % at 2 µM; 1% of 360,000 active; note: 0% is about no effect
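Tetracycline-induced HEK293 TREx D1 cells, force-coupled to calcium signalling, were dye-loaded with a no-wash calcium kit. Compound was pin-added after a 10 s baseline. Fluorescence was read kinetically at 1 cycle/s for 180 s, with calcium rises flagged as agonism.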
D1 antag: Antagonist of Human D 1 Dopamine Receptor: qHTS; D(1A) dopamine receptor (Homo sapiens), P21728; HEK293 TREx D1 cells, calcium flux, dopamine EC80; hits give low values; activity change, negative = inhibition, % at 10 µM; 3.2% of 360,000 active; AID 504652, 2011; in the data active = activity change below about -30%; note: % is set by controls: 0 for no effect and ±100 for the full control effect
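Antagonism measured as reduced calcium response to an EC80 dopamine addition following 180 s compound pre-read; cells were inducible HEK293 Trex D1 plated overnight at 30 C, read kinetically at 1 cycle/sec.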
TRHR PAM: qHTS for Small Molecule Agonists and Allosteric Enhancers of Human TRH Receptor: Primary Screen for Enhancers. Thyrotropin-releasing hormone receptor (Homo sapiens), P34981. TRHR cells, fluo-8 calcium fluorescence, EC20 TRH enhancement. enhancement, % at 2 µM. 0.66% of 360,000 active. AID 493056, 2011; in the data active = enhancement above about 30%; note: 0% is about no effect
Target sequence (P34981 whole entry, looked up): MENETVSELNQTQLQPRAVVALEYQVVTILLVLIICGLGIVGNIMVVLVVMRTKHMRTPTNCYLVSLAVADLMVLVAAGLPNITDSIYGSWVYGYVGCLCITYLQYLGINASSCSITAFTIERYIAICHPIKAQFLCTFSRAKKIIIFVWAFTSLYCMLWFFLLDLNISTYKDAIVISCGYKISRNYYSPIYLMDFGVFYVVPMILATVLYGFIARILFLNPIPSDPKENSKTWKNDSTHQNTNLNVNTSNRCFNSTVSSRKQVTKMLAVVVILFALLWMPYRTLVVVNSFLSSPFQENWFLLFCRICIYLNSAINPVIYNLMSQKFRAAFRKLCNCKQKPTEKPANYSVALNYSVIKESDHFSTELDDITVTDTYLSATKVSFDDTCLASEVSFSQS
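TRHR-expressing cells loaded with fluo-8 calcium dye were read kinetically (ex 480/em 530) during compound addition, then stimulated with an EC20 of TRH (10 nM final). Enhancement of the Gq-mediated intracellular calcium response was scored.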
TRHR agonist: qHTS for Small Molecule Agonists and Allosteric Enhancers of Human TRH Receptor: Primary Screen for Agonists; Thyrotropin-releasing hormone receptor (Homo sapiens), P34981; TRHR cells, calcium flux fluo-8, FDSS agonist mode; activation, % at 2 µM; 0.18% of 360,000 active; AID 493084, 2011; note: 0% is about no effect
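Fluo-8-loaded TRHR cells; 10 s baseline, compound added, kinetic Ca2+ fluorescence read 1/s, agonist mode.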
D1 potentiator: Potentiators of Human D1 Dopamine Receptor: qHTS | HEK293 TREx D1 cells, calcium flux, dopamine EC20 potentiation | potentiation, % at 10 µM | 0.036% of 360,000 active; in the data active = potentiation above about 30%; note: 0% is about no effect
An asterisk follows results filed as active. Compounds with a hit are over-represented: about 4.7% of the library has one in this group of screens. Cut-off read from the data, not from the text of the source, unless noted: active = activation above about 30%; inactive = the rest.

SMILES	D1 agonist	D1 antag	TRHR PAM	TRHR agonist	D1 potentiator
COc1ccc(-c2noc(CCC(=O)NCCN3CCN(c4ccccc4F)CC3)n2)cc1	8.8	-5.3	-2.4	-0.6	-7.3
CC(=O)c1ccc(NC(=O)c2cc(CC(C)C)nc3ccccc23)cc1	-0.2	15.1	-6.0	-1.0	-17.7
O=C(Nc1ccc(S(=O)(=O)N2CCOCC2)cc1)C1CC(=O)N(c2ccc(F)cc2)C1 (centres undefined)	2.4	-12.2	0.2	-1.2	-0.7
NC(=O)COC(=O)c1cccc(S(=O)(=O)N2CCN(c3ccccc3)CC2)c1	6.1	-13.3	1.6	0.4	-0.8
COc1ccc(NC(=O)Cn2c(=O)oc3cc(S(=O)(=O)N4CCC(C)CC4)ccc32)c(OC)c1	0.2	-9.3	-7.4	-1.5	-0.2
Cc1ccsc1C(=O)N1CC=C(c2ccccc2)CC1	12.2	-30.7*	1.2	-0.3	4.6
Cc1ccc(-c2noc(CCC(=O)NCCCN3CCN(c4ccc(F)cc4)CC3)n2)cc1	24.8	-82.5*	-5.7	0.4	-14.0
CC(=O)Nc1ccc(S(=O)(=O)Nc2cccc(-c3ccc(N4CCC(C)CC4)nn3)c2)cc1	1.5	14.3	6.0	0.3	-1.9
CC(=O)Nc1ccccc1OCC(=O)NC1CCCCC1C (centres undefined)	5.9	-8.0	3.2	0.3	-4.2
O=C1COc2ccc(C(=O)COC(=O)Cc3ccccc3F)cc2N1	-1.4	-2.4	-3.8	0.6	-3.8
O=C(CCCOc1ccccc1)NN1C(=O)NC2(CCCCC2)C1=O	-0.1	-43.2*	5.1	-0.4	-6.2
O=C(COC(=O)C1CCCCC1)Nc1ccc(N2CCCCC2)cc1	-0.8	-30.2*	-3.7	0.3	-0.6
Cc1ccc(NC(=O)CSc2nc(=O)cc(N)n2CCc2ccccc2)cc1	-0.4	6.0	-8.4	0.3	5.0
COc1ccc(OC)c(-n2c(=O)[nH]c3cc(C(=O)NCCc4ccc(OC)c(OC)c4)ccc3c2=O)c1	-0.1	-7.1	-0.3	0.1	-0.5
CN(C)C(CNC(=O)Cc1cccc(C(F)(F)F)c1)c1ccco1 (centres undefined)	5.0	-48.2*	5.7	1.0	-2.0
O=C(/C=C/c1ccccc1Cl)N1CCN(c2ncccn2)CC1	3.2	-31.0*	-0.9	-0.2	-1.5
CCCc1cc(C(=O)NCc2ccccc2)no1	-1.0	-5.9	-1.7	-0.2	-5.1
CCOC(=O)c1scc(-c2ccccc2)c1S(=O)(=O)Nc1ccc(N(C)C)cc1	1.9	-8.6	52.6*	-0.6	-5.2
Cc1ccccc1-c1nc(CN2CCC(C(=O)NCc3ccc(F)cc3)CC2)c(C)o1	41.0*	-8.6	43.8*	0.5	-3.2
Cc1c(C(=O)Nc2ccc3nc(N4CCOCC4)sc3c2)oc2ccccc12	2.1	-42.6*	3.9	-0.7	-3.0
CC(C)c1ccc(CNC(=O)C(=O)NCCCn2ccnc2)cc1	3.9	-5.2	31.9*	0.1	0.0
CCOC(=O)C1CCCN(CCC(=O)Nc2cccc(F)c2)C1 (centres undefined)	2.3	4.1	8.4	-0.1	-5.8
N#Cc1nc(COc2ccccc2Cl)oc1N1CCCC1	2.2	-30.8*	-10.0	-1.2	-2.6
CCC(C)NCCOCCOc1ccc(Cl)c2ccccc12 (centres undefined)	57.5*	-45.2*	-1.1	4.9	-0.3
CCOC1=C/C(=C/c2c(N)n3nc(S(=O)(=O)CC)sc3nc2=O)C=CC1=O	27.9	-13.0	0.4	33.2*	2.0
SMILES	D1 agonist	D1 antag	TRHR PAM	TRHR agonist	D1 potentiator
COc1cc(NC(=O)Cn2nc(C(F)(F)F)c3c2CCC3)cc(OC)c1OC	16.6	-19.1	5.2	0.1	-2.5
COC(=O)CSc1nc(NCc2ccccc2)nc(N(C)C)n1	7.8	-40.1*	10.9	0.1	-6.9
COC(=O)c1cc(S(=O)(=O)Nc2nn(C)c3cccc(F)c23)oc1C	0.5	-39.6*	-3.6	-0.2	4.3
CN(C)S(=O)(=O)N1CCN(CC(O)COc2ccc3cc(Br)ccc3c2)CC1 (centres undefined)	14.4	-49.0*	-13.7	0.8	-7.1
CCOC(=O)Cn1c(=O)oc2cc(S(=O)(=O)Nc3ccc(F)cc3)ccc21	76.6*	-65.9*	3.9	-0.1	0.0
COc1ccc(C2C=C(c3ccc(Cl)cc3)Nc3nc(-c4ccc(Cl)cc4)nn32)cc1 (centres undefined)	15.8	-14.6	-0.3	-0.8	-3.5
COc1ccccc1CNC(=O)Cc1csc2nc(-c3ccccc3)cn12	-1.6	-35.5*	-1.7	-0.1	-3.0
CC1CCCCN1C(=O)c1ccc(Br)o1 (centres undefined)	4.0	6.1	31.5*	-0.2	-1.0
CCCCc1nc2cc(C(=O)N3CCCCC3COC)ccc2o1 (centres undefined)	1.0	-30.8*	2.3	-0.3	-7.1
COc1ccc(CCNC(=O)c2cc(COc3c(C)cccc3C)on2)c(OC)c1	9.6	-3.1	8.5	0.0	-4.0
CN(CC(=O)Nc1ccccc1Br)C(=O)Cn1[nH]c(=O)c2ccccc2c1=O	1.9	10.2	0.4	0.3	-7.2
COc1ccc(C(C)NCCC(c2ccc(OC(C)C)cc2)c2ccccc2OC)cc1 (centres undefined)	38.4*	18.6	5.8	3.3	9.4
CC(C)(C)c1ccc2c(c1)OC(C(=O)N/N=C\c1ccc[nH]1)CO2 (centres undefined)	2.1	-0.4	12.1	0.3	-2.5
CC(=O)c1ccccc1NC(=O)COC(=O)CSCC(=O)Nc1cc(C)on1	1.5	-21.3	2.8	2.4	-7.8
CC(C)Oc1ccc(CNC(=O)C2CCCCN2S(=O)(=O)c2ccc(F)cc2)cc1 (centres undefined)	3.7	-39.7*	13.1	-0.5	-6.3
CCOc1ccc(NC(=O)CSc2oc(-c3ccc(F)cc3)nc2S(=O)(=O)c2ccc(C)cc2)cc1	2.4	4.9	-4.6	0.2	-0.7
CCOC(=O)c1c(C)oc2nc(C)nc(NCCCN3CCN(c4cc(C)ccc4C)CC3)c12	2.2	13.5	5.1	-0.8	4.2
COC(=O)c1ccccc1NC(=O)Cn1c(=O)n(CCC(=O)NCc2ccc3c(c2)OCO3)c(=O)c2ccccc21	5.9	5.3	4.0	0.1	2.0
CCCOc1ccc(CNC(=O)C(CC)n2nc(C)c3sc4ccccc4c3c2=O)cc1 (centres undefined)	1.4	7.5	0.3	0.3	1.7
COC(=O)/C=C(\C)NC(=O)c1ccc(F)cc1	4.6	-6.5	34.4*	0.1	3.8
COc1ccc(OC)c(NC(=O)C2CCCN(S(=O)(=O)c3ccc4[nH]c(=O)ccc4c3)C2)c1 (centres undefined)	0.2	-0.3	4.3	-0.2	-2.7
Cc1cccc(-c2c3c(=O)n(C)c(=O)n(C)c3c3cnc4ccccc4n23)c1	-0.1	-11.6	1.1	-0.3	-6.3
COc1ccccc1OCCNC(=O)c1cccc(S(=O)(=O)N2CCN(C)CC2)c1	1.3	6.0	1.3	-0.1	5.0
CCN(CC)c1nc2ccccc2c(N)c1-c1ccccc1	22.2	-32.6*	13.3	-0.9	-14.2

High-throughput results deposited in PubChem by National Center for Advancing Translational Sciences (NCATS).
